Test results from PubChem BioAssay (NCI).
About 79,000 compounds went through this panel and 15% of them were active in at least one assay; those are over-represented in the sample as a whole. Activity calls are given as the source filed them. No stated cut-off is given here; in the data, active means growth inhibition above about 70%; inactive means the rest.

Legend:
[1] = NCI Yeast Anticancer Drug Screen. Data for the rad50 strain (AID 155);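 further: 0% = growth of vehicle-only cultures of the same strain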; details: S. cerevisiae rad50 strain growth inhibition, hits give high values
How it was run: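 Vehicle-treated cultures provide the reference for the growth inhibition reported for compound-exposed, repair-deficient yeast.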

[2] = NCI Yeast Anticancer Drug Screen. Data for the mec2-1 strain (AID 157); details: S. cerevisiae mec2-1 strain, hits give high values
How it was run: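 Strain: mec2-1 (DNA repair/cell cycle alteration). Compound exposure, then growth measured; inhibition expressed relative to vehicle.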

[3] = NCI Yeast Anticancer Drug Screen. Data for the sgs1 mgt1 strain (AID 161);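 further: 0% = growth of cultures given vehicle only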; details: S. cerevisiae sgs1 mgt1 strain, hits give high values
How it was run: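 Mutant yeast exposed to compound; growth scored against vehicle-only wells.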

[4] = NCI Yeast Anticancer Drug Screen. Data for the cln2 rad14 strain (AID 165);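 further: 0% = growth equal to vehicle treated cultures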; details: S. cerevisiae cln2 rad14 strain, hits give high values
How it was run: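 Compounds are applied to the cln2 rad14 yeast strain, and growth is then compared with that of vehicle-treated cultures to give inhibition.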

[5] = NCI Yeast Anticancer Drug Screen. Data for the bub3 strain (AID 167); details: S. cerevisiae bub3 mutant strain, hits give high values
How it was run: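 Mutant yeast screening strain plus compound; vehicle-treated cultures serve as the 0% inhibition reference.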

[6] = NCI Yeast Anticancer Drug Screen. Data for the mlh1 rad18 strain (AID 175); details: S. cerevisiae mlh1 rad18 strain growth inhibition, hits give high values
How it was run: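 Read-out is yeast growth inhibition, calculated against vehicle-only controls. The compound was applied to a strain engineered with DNA damage repair alterations.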

[7] = at 5.0 µM (retest, dose inferred, filed as 0.5)
[8] = at 50.0 µM (retest, dose inferred, filed as 5.0)

Measured: growth inhibition

N=C(N)Sc1ccc([N+](=O)[O-])cc1Cl
active: [1]; [8] 94% | [1]; at 50.0 µM 85.2% | [2]; [8] 96% | [2]; at 50.0 µM 86.8% | [3]; [8] 97% | [3]; at 50.0 µM 90.3% | [4]; [8] 89% | [4]; at 50.0 µM 84.5% | [5]; at 50.0 µM 86.2% | [6]; [8] 96% | [6]; at 50.0 µM 85.7%
inactive: [1]; [7] 45% | [2]; [7] 35% | [3]; [7] 56% | [4]; [7] 36% | [5]; [7] 40% | [5]; [8] 59% | [6]; [7] 63%

CN(C)CCOc1cc2c(c3ccccc13)-c1ccccc1C2O (stereo not given)
active: [1]; [8] 96% | [1]; at 50.0 µM 98.3% | [6]; [8] 83% | [6]; at 50.0 µM 72.8%
inactive: [1]; [7] 30% | [2]; [7] 0% | [2]; [8] 45% | [2]; at 50.0 µM 26.8% | [3]; [7] 9% | [3]; [8] 69% | [3]; at 50.0 µM 67.8% | [4]; [7] 1% | [4]; [8] 31% | [4]; at 50.0 µM 38.1% | [5]; [7] 2% | [5]; [8] 34% | [5]; at 50.0 µM 34.5% | [6]; [7] 7%

COc1ccc(NC(=S)N/N=C/c2cccc(C)n2)cc1
inactive: [1]; [7] 8% | [1]; at 50.0 µM 67.4% | [2]; [7] 0% | [3]; [7] 13% | [4]; [7] 23% | [5]; [7] -22% | [6]; [7] 10%
active: [1]; [8] 98% | [2]; [8] 94% | [2]; at 50.0 µM 82.5% | [3]; [8] 90% | [3]; at 50.0 µM 86.5% | [4]; [8] 88% | [4]; at 50.0 µM 83.3% | [5]; [8] 85% | [5]; at 50.0 µM 85.9% | [6]; [8] 95% | [6]; at 50.0 µM 89.4%

O=C([O][Sb]([O]C(=O)C(Cl)(Cl)Cl)([c]1ccccc1)([c]1ccccc1)[c]1ccccc1)C(Cl)(Cl)Cl
inactive: [1]; [7] 12% | [1]; at 50.0 µM 41% | [2]; [7] 7% | [2]; [8] 56% | [2]; at 50.0 µM 29.2% | [3]; [7] 10% | [3]; at 50.0 µM 67.1% | [4]; [7] -5% | [4]; [8] 55% | [4]; at 50.0 µM 11.9% | [5]; [7] 6% | [5]; at 50.0 µM -69.9% | [6]; [7] 3% | [6]; at 50.0 µM 66.7%
active: [1]; [8] 76% | [3]; [8] 77% | [5]; [8] 76% | [6]; [8] 79%

CC(C)(C)c1ccc2c(c1)C(O)(c1ccccc1)C1OC1(C(C)(C)C)C2=O (stereo not given)
active: [1]; [8] 85% | [1]; at 50.0 µM 96.2% | [2]; [8] 82% | [2]; at 50.0 µM 94.5% | [3]; [8] 82% | [3]; at 50.0 µM 79.3% | [4]; [8] 87% | [4]; at 50.0 µM 91.7% | [5]; [8] 88% | [5]; at 50.0 µM 94.7% | [6]; [8] 91% | [6]; at 50.0 µM 93.2%
inactive: [1]; [7] 10% | [2]; [7] 9% | [3]; [7] 16% | [4]; [7] 4% | [5]; [7] -3% | [6]; [7] 31%

O=C1c2ccc(Cl)cc2C(=O)c2cc(Cl)ccc21
active: [1]; [8] 99% | [1]; at 50.0 µM 91.9% | [2]; [8] 98% | [3]; [8] 99% | [4]; [8] 99% | [5]; [8] 99% | [5]; at 50.0 µM 89.2% | [6]; [8] 99% | [6]; at 50.0 µM 77%
inactive: [1]; [7] 7% | [2]; [7] 11% | [2]; at 50.0 µM 46.5% | [3]; [7] 3% | [3]; at 50.0 µM 65.3% | [4]; [7] -12% | [4]; at 50.0 µM 14.3% | [5]; [7] 19% | [6]; [7] 8%

N#Cc1c(Cl)nsc1-c1ccc([N+](=O)[O-])cc1
inactive: [1]; [7] -6% | [1]; [8] 35% | [2]; [7] 7% | [2]; [8] 65% | [3]; [7] 1% | [3]; [8] 33% | [4]; [7] 27% | [4]; [8] 59% | [5]; [7] -6% | [6]; [7] 7%
active: [1]; at 50.0 µM 91.2% | [2]; at 50.0 µM 93% | [3]; at 50.0 µM 91.1% | [4]; at 50.0 µM 88.8% | [5]; [8] 80% | [5]; at 50.0 µM 92.3% | [6]; [8] 87% | [6]; at 50.0 µM 84.6%

CCCCCCCCCCCCOC(=O)C[n+]1cccc(C(N)=O)c1
inactive: [1]; [7] -1% | [2]; [7] -4% | [3]; [7] -3% | [4]; [7] -8% | [5]; [7] -6% | [6]; [7] -4%
active: [1]; [8] 99% | [1]; at 50.0 µM 99.8% | [2]; [8] 99% | [2]; at 50.0 µM 99.7% | [3]; [8] 81% | [3]; at 50.0 µM 99.8% | [4]; [8] 96% | [4]; at 50.0 µM 98.2% | [5]; [8] 99% | [5]; at 50.0 µM 99.6% | [6]; [8] 99% | [6]; at 50.0 µM 99.7%

O=C(c1ccccc1)C1C(c2ccccc2)OP(c2ccccc2)(c2ccccc2)(c2ccccc2)C1c1ccccc1 (stereo not given)
active: [1]; [7] 83% | [1]; [8] 99% | [1]; at 50.0 µM 99.7% | [2]; [7] 96% | [2]; [8] 99% | [2]; at 50.0 µM 99.8% | [3]; [7] 83% | [3]; [8] 100% | [3]; at 50.0 µM 99.8% | [4]; [8] 99% | [4]; at 50.0 µM 99.5% | [5]; [7] 80% | [5]; [8] 99% | [5]; at 50.0 µM 99.6% | [6]; [7] 84% | [6]; [8] 99% | [6]; at 50.0 µM 99.8%
inactive: [4]; [7] 56%

COc1cc(C(c2cc3c(cc2OC(C)=O)OCO3)C(C)C(C)=O)cc(OC)c1OC (stereo not given)
inactive: [1]; [7] 3% | [1]; at 50.0 µM -8.35% | [2]; [7] 4% | [2]; [8] 66% | [2]; at 50.0 µM 13.8% | [3]; [7] 5% | [3]; at 50.0 µM 0.1% | [4]; [7] 7% | [4]; [8] 49% | [4]; at 50.0 µM 51.2% | [5]; [7] 1% | [5]; [8] 40% | [5]; at 50.0 µM -1.75% | [6]; [7] 1% | [6]; [8] 38% | [6]; at 50.0 µM 29.1%
active: [1]; [8] 84% | [3]; [8] 95%
